# Assay results taken from ChEMBL document CHEMBL1961873, “Compounds: GSK PKIS; Assays: Nanosyn kinase panel” (2012).
# Columns and labels:
# [1] = molecular target: T1, 3-phosphoinositide-dependent protein kinase 1 (Homo sapiens) (UniProt O15530); conditions: at 0.1 µM;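 also: values are mean inhibition of PDK1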
# T1 sequence (whole entry): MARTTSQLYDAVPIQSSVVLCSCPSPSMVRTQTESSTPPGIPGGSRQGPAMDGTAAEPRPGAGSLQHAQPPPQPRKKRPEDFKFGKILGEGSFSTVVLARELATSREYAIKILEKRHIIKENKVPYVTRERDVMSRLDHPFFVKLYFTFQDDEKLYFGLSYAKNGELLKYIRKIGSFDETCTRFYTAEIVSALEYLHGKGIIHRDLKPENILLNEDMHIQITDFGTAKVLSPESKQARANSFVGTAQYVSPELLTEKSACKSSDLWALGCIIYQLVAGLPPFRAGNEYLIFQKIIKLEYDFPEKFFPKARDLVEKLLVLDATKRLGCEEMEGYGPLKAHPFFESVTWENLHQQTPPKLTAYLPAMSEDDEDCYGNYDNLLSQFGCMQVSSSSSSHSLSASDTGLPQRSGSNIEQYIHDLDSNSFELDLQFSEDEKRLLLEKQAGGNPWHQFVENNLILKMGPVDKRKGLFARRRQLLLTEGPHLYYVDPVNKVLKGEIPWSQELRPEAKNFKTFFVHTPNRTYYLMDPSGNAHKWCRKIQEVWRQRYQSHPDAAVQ
# [2] = molecular target: cAMP-dependent protein kinase catalytic subunit alpha (Homo sapiens) (UniProt P17612); conditions: at 0.1 µM
# [3] = molecular target: cAMP-dependent protein kinase catalytic subunit alpha (Homo sapiens) (UniProt P17612); conditions: at 1 µM
# [4] = molecular target: Protein kinase C alpha type (Homo sapiens) (UniProt P17252); conditions: at 0.1 µM
# [5] = molecular target: Protein kinase C alpha type (Homo sapiens) (UniProt P17252); conditions: at 1 µM
# [6] = molecular target: Protein kinase C beta type (Homo sapiens) (UniProt P05771); conditions: at 0.1 µM
# Chain of Protein kinase C beta type (Homo sapiens) (P05771 2-671 limits assumed): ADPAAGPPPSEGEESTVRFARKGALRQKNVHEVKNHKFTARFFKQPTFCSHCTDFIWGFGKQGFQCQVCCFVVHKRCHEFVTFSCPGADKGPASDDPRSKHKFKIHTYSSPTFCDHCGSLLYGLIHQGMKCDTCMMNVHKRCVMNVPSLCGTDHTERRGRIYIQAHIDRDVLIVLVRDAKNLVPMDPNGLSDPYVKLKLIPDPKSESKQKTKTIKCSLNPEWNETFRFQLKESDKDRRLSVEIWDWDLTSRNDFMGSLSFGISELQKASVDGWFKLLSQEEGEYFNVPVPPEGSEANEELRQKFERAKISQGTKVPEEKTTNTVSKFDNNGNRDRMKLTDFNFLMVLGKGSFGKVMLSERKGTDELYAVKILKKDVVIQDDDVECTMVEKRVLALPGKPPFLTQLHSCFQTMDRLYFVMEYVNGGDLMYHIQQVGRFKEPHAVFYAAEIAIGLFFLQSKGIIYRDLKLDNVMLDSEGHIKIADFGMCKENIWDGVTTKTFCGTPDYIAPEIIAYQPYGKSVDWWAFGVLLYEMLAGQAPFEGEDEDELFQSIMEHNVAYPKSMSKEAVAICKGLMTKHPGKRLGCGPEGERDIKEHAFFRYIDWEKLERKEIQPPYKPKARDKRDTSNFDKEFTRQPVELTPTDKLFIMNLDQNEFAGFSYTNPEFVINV
# [7] = molecular target: Protein kinase C beta type (Homo sapiens) (UniProt P05771); conditions: at 1 µM
# [8] = molecular target: Protein kinase C eta type (Homo sapiens) (UniProt P24723); conditions: at 0.1 µM
# Chain of Protein kinase C eta type (Homo sapiens) (P24723 whole entry): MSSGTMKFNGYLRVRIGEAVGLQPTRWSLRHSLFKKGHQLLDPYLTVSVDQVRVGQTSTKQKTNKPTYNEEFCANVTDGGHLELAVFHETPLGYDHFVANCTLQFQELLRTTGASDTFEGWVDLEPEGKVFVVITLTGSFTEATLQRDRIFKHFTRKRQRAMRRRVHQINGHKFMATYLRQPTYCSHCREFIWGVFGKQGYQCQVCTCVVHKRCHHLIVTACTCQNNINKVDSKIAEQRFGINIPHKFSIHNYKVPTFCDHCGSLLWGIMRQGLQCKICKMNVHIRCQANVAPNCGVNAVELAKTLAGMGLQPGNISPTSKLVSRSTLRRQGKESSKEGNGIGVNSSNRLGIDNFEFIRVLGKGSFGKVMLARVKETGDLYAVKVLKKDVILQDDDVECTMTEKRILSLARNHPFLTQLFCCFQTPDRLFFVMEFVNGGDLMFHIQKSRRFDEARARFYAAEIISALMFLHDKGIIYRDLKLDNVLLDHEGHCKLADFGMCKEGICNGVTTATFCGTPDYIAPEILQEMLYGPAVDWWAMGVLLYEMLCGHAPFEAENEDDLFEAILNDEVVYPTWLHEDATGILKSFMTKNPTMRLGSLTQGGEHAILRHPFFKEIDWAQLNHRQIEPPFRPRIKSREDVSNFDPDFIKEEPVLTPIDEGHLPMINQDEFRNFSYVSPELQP
# [9] = molecular target: Protein kinase C eta type (Homo sapiens) (UniProt P24723); conditions: at 1 µM
# [10] = molecular target: Protein kinase C gamma type (Homo sapiens) (UniProt P05129); conditions: at 0.1 µM
# [11] = molecular target: Protein kinase C gamma type (Homo sapiens) (UniProt P05129); conditions: at 1 µM
# [12] = molecular target: T2, Protein kinase C iota type (Homo sapiens) (UniProt P41743); conditions: at 0.1 µM
# T2 sequence (whole entry): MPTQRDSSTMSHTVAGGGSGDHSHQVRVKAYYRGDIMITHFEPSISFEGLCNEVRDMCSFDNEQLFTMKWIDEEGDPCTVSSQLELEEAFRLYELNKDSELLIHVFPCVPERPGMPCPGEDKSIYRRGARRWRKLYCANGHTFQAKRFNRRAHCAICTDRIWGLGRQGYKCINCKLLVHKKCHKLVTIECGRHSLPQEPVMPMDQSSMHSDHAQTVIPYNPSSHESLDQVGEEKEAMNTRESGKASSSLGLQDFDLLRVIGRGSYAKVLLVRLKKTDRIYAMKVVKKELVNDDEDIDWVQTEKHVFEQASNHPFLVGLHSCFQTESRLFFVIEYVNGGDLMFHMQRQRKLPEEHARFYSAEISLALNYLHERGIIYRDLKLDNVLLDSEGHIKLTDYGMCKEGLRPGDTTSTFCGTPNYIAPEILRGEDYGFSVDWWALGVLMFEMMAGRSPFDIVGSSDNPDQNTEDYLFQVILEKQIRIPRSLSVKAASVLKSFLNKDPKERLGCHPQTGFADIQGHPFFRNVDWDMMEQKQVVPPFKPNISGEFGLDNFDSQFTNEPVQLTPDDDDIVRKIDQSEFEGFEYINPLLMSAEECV
# [13] = molecular target: T2, Protein kinase C iota type (Homo sapiens); conditions: at 1 µM
# [14] = molecular target: Protein kinase C theta type (Homo sapiens) (UniProt Q04759); conditions: at 0.1 µM
# Chain of Protein kinase C theta type (Homo sapiens) (Q04759 whole entry, looked up): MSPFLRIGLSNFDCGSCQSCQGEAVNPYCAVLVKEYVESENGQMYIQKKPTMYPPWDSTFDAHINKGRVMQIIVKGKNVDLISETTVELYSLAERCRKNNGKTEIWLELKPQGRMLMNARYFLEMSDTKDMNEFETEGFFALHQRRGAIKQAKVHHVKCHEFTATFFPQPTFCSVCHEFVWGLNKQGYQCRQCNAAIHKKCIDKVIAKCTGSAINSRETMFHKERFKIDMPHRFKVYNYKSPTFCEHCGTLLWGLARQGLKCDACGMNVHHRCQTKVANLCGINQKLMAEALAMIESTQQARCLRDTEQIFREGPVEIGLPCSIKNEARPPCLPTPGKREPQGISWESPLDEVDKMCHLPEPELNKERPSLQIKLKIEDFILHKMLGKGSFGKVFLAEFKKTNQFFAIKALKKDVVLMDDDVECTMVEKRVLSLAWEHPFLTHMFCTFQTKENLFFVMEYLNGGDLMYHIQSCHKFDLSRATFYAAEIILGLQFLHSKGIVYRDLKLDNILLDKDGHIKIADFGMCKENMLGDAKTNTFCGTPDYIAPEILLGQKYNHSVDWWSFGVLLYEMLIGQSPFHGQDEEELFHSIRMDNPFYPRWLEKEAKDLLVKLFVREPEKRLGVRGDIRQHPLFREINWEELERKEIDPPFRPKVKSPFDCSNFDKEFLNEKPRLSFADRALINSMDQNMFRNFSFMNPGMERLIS
# [15] = molecular target: Protein kinase C theta type (Homo sapiens) (UniProt Q04759); conditions: at 1 µM
# [16] = molecular target: Protein kinase C beta type (Homo sapiens) (UniProt P05771); conditions: at 0.1 µM; remark: listed apart in the source
# [17] = molecular target: Protein kinase C beta type (Homo sapiens) (UniProt P05771); conditions: at 1 µM; remark: listed apart in the source
# [18] = molecular target: T3, Serine/threonine-protein kinase D1 (Homo sapiens) (UniProt Q15139); conditions: at 0.1 µM
# T3 sequence (whole entry): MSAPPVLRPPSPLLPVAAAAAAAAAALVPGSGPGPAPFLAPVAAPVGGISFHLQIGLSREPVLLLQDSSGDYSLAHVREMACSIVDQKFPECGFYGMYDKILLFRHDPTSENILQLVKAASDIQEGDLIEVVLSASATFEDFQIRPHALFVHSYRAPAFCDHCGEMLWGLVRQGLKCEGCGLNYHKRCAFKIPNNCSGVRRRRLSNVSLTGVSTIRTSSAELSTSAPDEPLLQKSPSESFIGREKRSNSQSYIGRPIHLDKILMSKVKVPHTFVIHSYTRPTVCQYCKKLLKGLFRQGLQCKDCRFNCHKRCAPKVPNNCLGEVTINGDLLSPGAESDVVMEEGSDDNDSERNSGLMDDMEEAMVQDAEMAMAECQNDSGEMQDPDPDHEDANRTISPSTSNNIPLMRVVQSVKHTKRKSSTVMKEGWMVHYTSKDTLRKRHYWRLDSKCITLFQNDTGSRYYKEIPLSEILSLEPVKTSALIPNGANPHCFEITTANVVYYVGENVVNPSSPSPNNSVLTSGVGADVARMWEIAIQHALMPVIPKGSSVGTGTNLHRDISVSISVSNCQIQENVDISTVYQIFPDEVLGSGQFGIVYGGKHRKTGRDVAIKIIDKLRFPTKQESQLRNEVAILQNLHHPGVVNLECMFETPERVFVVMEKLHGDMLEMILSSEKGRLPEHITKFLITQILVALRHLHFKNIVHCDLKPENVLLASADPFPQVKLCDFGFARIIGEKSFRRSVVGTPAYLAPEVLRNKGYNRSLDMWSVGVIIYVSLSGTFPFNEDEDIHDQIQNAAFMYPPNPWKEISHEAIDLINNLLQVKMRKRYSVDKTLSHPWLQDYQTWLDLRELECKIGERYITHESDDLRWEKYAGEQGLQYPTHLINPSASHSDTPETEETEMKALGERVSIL
# [19] = molecular target: T3, Serine/threonine-protein kinase D1 (Homo sapiens); conditions: at 1 µM
# [20] = molecular target: T4, Serine/threonine-protein kinase D2 (Homo sapiens) (UniProt Q9BZL6); conditions: at 0.1 µM;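 also: reported percent inhibition values are means, part of the GSK PKIS kinase panel screen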
# T4 sequence (whole entry): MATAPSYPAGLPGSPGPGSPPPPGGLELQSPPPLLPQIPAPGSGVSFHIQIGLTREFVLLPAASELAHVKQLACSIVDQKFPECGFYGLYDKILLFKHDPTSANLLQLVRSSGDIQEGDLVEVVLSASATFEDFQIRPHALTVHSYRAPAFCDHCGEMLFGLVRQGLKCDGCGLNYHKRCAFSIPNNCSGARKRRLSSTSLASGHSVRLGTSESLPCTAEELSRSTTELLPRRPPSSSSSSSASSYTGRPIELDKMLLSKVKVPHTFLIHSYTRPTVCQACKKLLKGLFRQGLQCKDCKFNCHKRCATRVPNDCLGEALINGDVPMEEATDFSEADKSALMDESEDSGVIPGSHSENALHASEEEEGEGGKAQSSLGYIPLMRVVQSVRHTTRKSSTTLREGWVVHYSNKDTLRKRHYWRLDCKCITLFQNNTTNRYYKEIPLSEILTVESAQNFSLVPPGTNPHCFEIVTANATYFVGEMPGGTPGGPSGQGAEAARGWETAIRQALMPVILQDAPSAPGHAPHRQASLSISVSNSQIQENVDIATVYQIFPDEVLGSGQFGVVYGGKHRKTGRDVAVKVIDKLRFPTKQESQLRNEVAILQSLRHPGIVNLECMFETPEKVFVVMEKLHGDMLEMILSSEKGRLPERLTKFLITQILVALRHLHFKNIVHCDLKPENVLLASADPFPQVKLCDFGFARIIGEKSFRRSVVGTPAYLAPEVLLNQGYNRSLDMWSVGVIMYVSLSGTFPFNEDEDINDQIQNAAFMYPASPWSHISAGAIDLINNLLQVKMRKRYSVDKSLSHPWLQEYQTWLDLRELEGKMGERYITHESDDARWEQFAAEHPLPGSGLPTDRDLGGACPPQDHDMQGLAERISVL
Structure (SMILES),inhibition [1] [%],inhibition [2] [%],inhibition [3] [%],inhibition [4] [%],inhibition [5] [%],inhibition [6] [%],inhibition [7] [%],inhibition [8] [%],inhibition [9] [%],inhibition [10] [%],inhibition [11] [%],inhibition [12] [%],inhibition [13] [%],inhibition [14] [%],inhibition [15] [%],inhibition [16] [%],inhibition [17] [%],inhibition [18] [%],inhibition [19] [%],inhibition [20] [%]
CCc1nccc2c1nc(-c1nonc1N)n2CC,0.73,1.21,4.19,1.25,2.71,2.42,20,4.76,21.1,-1.83,-2.73,-0.45,1.45,-0.41,0.94,0.5,1.81,1.12,2.3,1.51
O=C1Nc2ccc(I)cc2C1=Cc1cc(Br)c(O)c(Br)c1,1.34,2.28,2.5,0.27,0.59,0.25,1.41,5.57,2.17,2.32,2.63,0.72,1.75,1.74,2.5,0.99,1.87,3.52,4.76,2.97
CN(C)c1ccc2c(c1)/C(=C/Nc1ccc(S(N)(=O)=O)cc1)C(=O)N2,11.6,1.77,1.6,0.48,1.56,0.94,0.89,2.02,2.17,0.64,2.72,2.24,1.5,1.16,0.84,1.61,1.98,2.16,7.78,1.23
C/C(Nc1ccc(S(N)(=O)=O)cc1)=C1/C(=O)Nc2ccccc21,6.52,-1.19,2.61,0.02,0.38,-0.26,1.85,-1.23,-1.17,-3.82,2.57,-0.37,0.02,-0.23,3.24,-0.77,1.28,0.51,15.9,0.69
O=C(Nc1n[nH]c2cc(-c3cc(F)ccc3F)ccc12)C1CC1,2.95,2.32,0.93,0.67,1.99,0.43,2.04,2.87,3.93,2.77,1.94,-0.39,2.69,1.32,1.51,1.71,4.18,2.95,3.73,3.73
O=C(Nc1n[nH]c2nc(-c3ccco3)ccc12)C1CC1,2.58,1.78,4.07,-0.2,0.41,-0.22,-1.09,-0.3,1.42,-0.6,3.88,1.28,-0.15,0.24,-0.12,0.74,1.21,0.7,1.4,-0.13
